Results from paper PMC9911399, “Two distinct binding modes provide the RNA-binding protein RbFox with extraordinary sequence specificity”.
Numbering of substitutions follows the chain as printed; changes in the protein carry UniProt numbers. The full ranking holds about 16,000 sequences; the median of “ka relative to ugcaugu” is about 0.0091, and the highest 2% start at about 0.032. The list comes from a sample in which the highest values are over-represented; it also holds similar and randomly drawn sequences.

T1: RBFOX1 RRM (Homo sapiens, UniProt Q9NWB1 109-208)
T1 sequence: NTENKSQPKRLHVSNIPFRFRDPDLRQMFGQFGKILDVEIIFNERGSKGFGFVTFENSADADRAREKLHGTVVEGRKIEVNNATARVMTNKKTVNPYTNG

B1: CCUAUCU (DNA:RNA)
RNA: GGGAGACCGGAAUUCAGAUUGUCCCCUAUCUUUAAAUCCCGUCGUAGCCACCA
DNA 1: CAATCTGAATTCCGGTCTCCC
DNA 2: TGGTGGCTACGACGGGATT
B2: UCGUAUU (DNA:RNA)
RNA: B1 RNA with C25U, U27G, A28U, U29A, C30U
DNA 1: CAATCTGAATTCCGGTCTCCC
DNA 2: TGGTGGCTACGACGGGATT
B3: AAACUUG (DNA:RNA)
RNA: B1 RNA with C25A, C26A, U27A, A28C, C30U, U31G
DNA 1: CAATCTGAATTCCGGTCTCCC
DNA 2: TGGTGGCTACGACGGGATT
B4: CUCACCC (DNA:RNA)
RNA: B1 RNA with C26U, U27C, U29C, U31C
DNA 1: CAATCTGAATTCCGGTCTCCC
DNA 2: TGGTGGCTACGACGGGATT
B5: AACGCAA (DNA:RNA)
RNA: GGGAGACCGGAAUUCAGAUUGUCCAACGCAAUUAAAUCCCGUCGUAGCCACCA
DNA 1: CAATCTGAATTCCGGTCTCCC
DNA 2: TGGTGGCTACGACGGGATT
B6: CCUCACG (DNA:RNA)
RNA: B1 RNA with A28C, U29A, U31G
DNA 1: CAATCTGAATTCCGGTCTCCC
DNA 2: TGGTGGCTACGACGGGATT
B7: CAAGGGU (DNA:RNA)
RNA: B5 RNA with A25C, C27A, C29G, A30G, A31U
DNA 1: CAATCTGAATTCCGGTCTCCC
DNA 2: TGGTGGCTACGACGGGATT
B8: UCCUUGA (DNA:RNA)
RNA: B5 RNA with A25U, A26C, G28U, C29U, A30G
DNA 1: CAATCTGAATTCCGGTCTCCC
DNA 2: TGGTGGCTACGACGGGATT
B9: UUUCAGA (DNA:RNA)
RNA: B5 RNA with A25U, A26U, C27U, G28C, C29A, A30G
DNA 1: CAATCTGAATTCCGGTCTCCC
DNA 2: TGGTGGCTACGACGGGATT
B10: UUGAGUG (DNA:RNA)
RNA: B1 RNA with C25U, C26U, U27G, U29G, C30U, U31G
DNA 1: CAATCTGAATTCCGGTCTCCC
DNA 2: TGGTGGCTACGACGGGATT
B11: UUGAUCC (DNA:RNA)
RNA: B1 RNA with C25U, C26U, U27G, U31C
DNA 1: CAATCTGAATTCCGGTCTCCC
DNA 2: TGGTGGCTACGACGGGATT
B12: UUCUGAA (DNA:RNA)
RNA: B5 RNA with A25U, A26U, G28U, C29G
DNA 1: CAATCTGAATTCCGGTCTCCC
DNA 2: TGGTGGCTACGACGGGATT
B13: UUGAUUC (DNA:RNA)
RNA: B1 RNA with C25U, C26U, U27G, C30U, U31C
DNA 1: CAATCTGAATTCCGGTCTCCC
DNA 2: TGGTGGCTACGACGGGATT
B14: UUGAGAG (DNA:RNA)
RNA: B5 RNA with A25U, A26U, C27G, G28A, C29G, A31G
DNA 1: CAATCTGAATTCCGGTCTCCC
DNA 2: TGGTGGCTACGACGGGATT
B15: UUGAUGA (DNA:RNA)
RNA: B1 RNA with C25U, C26U, U27G, C30G, U31A
DNA 1: CAATCTGAATTCCGGTCTCCC
DNA 2: TGGTGGCTACGACGGGATT
B16: UUGAUUG (DNA:RNA)
RNA: B1 RNA with C25U, C26U, U27G, C30U, U31G
DNA 1: CAATCTGAATTCCGGTCTCCC
DNA 2: TGGTGGCTACGACGGGATT
B17: UUGAGUC (DNA:RNA)
RNA: B1 RNA with C25U, C26U, U27G, U29G, C30U, U31C
DNA 1: CAATCTGAATTCCGGTCTCCC
DNA 2: TGGTGGCTACGACGGGATT
B18: UUGUUGA (DNA:RNA)
RNA: B5 RNA with A25U, A26U, C27G, G28U, C29U, A30G
DNA 1: CAATCTGAATTCCGGTCTCCC
DNA 2: TGGTGGCTACGACGGGATT
B19: UUUCUGA (DNA:RNA)
RNA: B1 RNA with C25U, C26U, A28C, C30G, U31A
DNA 1: CAATCTGAATTCCGGTCTCCC
DNA 2: TGGTGGCTACGACGGGATT
B20: UCUCAAG (DNA:RNA)
RNA: B1 RNA with C25U, A28C, U29A, C30A, U31G
DNA 1: CAATCTGAATTCCGGTCTCCC
DNA 2: TGGTGGCTACGACGGGATT

Each binder was assayed against T1, RBFOX1 RRM (assay: EMSA; HiTS-Eq, 1 nM pool, 10 min; buffer printed only for the single-RNA assays: 10 mM Tris pH 7.5, 150 mM NaCl, 3.4 mM EDTA, 0.001% NP-40, 30 C). Conditions: tags: His6 N-terminal (pET28a); label: 5' 32P.
In short: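 Purified RbFox RRM (wild type or mutant) was equilibrated for 10 min in 50 µL with 1 nM of a 5′-radiolabelled pool of RNA with 7 randomized nucleotides, its flanks annealed to DNA oligonucleotides, across increasing protein concentrations. Free RNA was separated by 8% native PAGE, excised, reverse-transcribed, PCR-barcoded and sequenced on an Illumina HiSeq 2500. Relative association constants came from read-count changes of each variant against the control reaction, normalised to the cognate motif.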

Binder | binding signal
B1 | 0.00242 KA relative to UGCAUGU
B2 | 0.00649 KA relative to UGCAUGU
B3 | 0.0047 KA relative to UGCAUGU
B4 | 0.00285 KA relative to UGCAUGU
B5 | 0.00455 KA relative to UGCAUGU
B6 | 0.00492 KA relative to UGCAUGU
B7 | 0.00279 KA relative to UGCAUGU
B8 | 0.0113 KA relative to UGCAUGU
B9 | 0.0123 KA relative to UGCAUGU
B10 | 0.0333 KA relative to UGCAUGU
B11 | 0.0141 KA relative to UGCAUGU
B12 | 0.0233 KA relative to UGCAUGU
B13 | 0.0169 KA relative to UGCAUGU
B14 | 0.0165 KA relative to UGCAUGU
B15 | 0.0228 KA relative to UGCAUGU
B16 | 0.0356 KA relative to UGCAUGU
B17 | 0.0173 KA relative to UGCAUGU
B18 | 0.0329 KA relative to UGCAUGU
B19 | 0.0328 KA relative to UGCAUGU
B20 | 0.00583 KA relative to UGCAUGU
